Source: PubChem BioAssay (NCI)
The panel holds about 79,000 compounds, 15% with a hit somewhere; the sample as a whole holds those more often. Values without a mark were called inactive. Active and inactive are the calls of the source. No stated cut-off is given here; in the data, active means growth inhibition above about 70%; inactive means the rest.

Experiment: NCI Yeast Anticancer Drug Screen. Data for the bub3 strain (AID 167)
Conditions: S. cerevisiae bub3 mutant strain, active compounds read high
Description: Growth inhibition of yeast strains with defined genetic alterations is measured as a screen for potential anti-cancer activity. Selected strains with alterations in DNA damage repair or cell cycle control were exposed to compounds and growth inhibition was measured relative to vehicle treated controls. The strain used in this assay is bub3

[1] = at 5.0 µM (retest, dose inferred, filed as 0.5)
[2] = at 50.0 µM (retest, dose inferred, filed as 5.0)

Structure (SMILES)	growth inhibition (at 1.2 µM) [%]	growth inhibition (at 3.7 µM) [%]	growth inhibition [1] [%]	growth inhibition (at 11.0 µM) [%]	growth inhibition (at 33.0 µM) [%]	growth inhibition [2]	growth inhibition (at 50.0 µM)	growth inhibition (at 100.0 µM)
COc1ccc(N=N/C(=N\NC(=O)c2cc(Br)ccc2O)c2ccc(N(CCC#N)CCC#N)cc2OC)cc1	28	14	19	16	49	69%	43.4%	68%
COc1ccc(/C=C(\NC(=O)c2ccccc2)C(=O)NN(C)c2ccnc3cc(Cl)ccc23)cc1OC	-4	-4	9	22	32	49%	90.2% (active)	50%
COCCCN(Cc1cc(OC)c(OC)c(OC)c1)C(=S)Nc1cccc(Cl)c1	-3	0	5	-2	30	79% (active)	72.2% (active)	72% (active)
Cc1ccc(Nc2n[nH]c(=S)s2)cc1	1	-12	45	-3	53	91% (active)	–	93% (active)
N#CC(=S)Nc1cccc(Cl)c1	12	7	26	2	41	63%	51.3%	67%
O=S1(=O)c2ccccc2N=C(c2ccccc2Cl)CC1c1ccc(F)cc1 (configuration not stated)	-4	-16	-20	-5	-2	56%	3.25%	13%
